Sampled rows, rich in hits. Any-hit rate of the full collection: about 21%.
Pf growth 96h – inhibits malaria parasite growth, 96 h; P. falciparum luciferase reporter growth, 96 h; Potency, µM (doses to about 28.7 µM), for the others: at the top dose activity change, negative = inhibition, actives largely listed as inhibitors; hit rate 6.9% among 320,000; also: potency is read from the fitted curve at half-maximal effect; % is scaled to controls: 0 for no effect and ±100 for the full control effect
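Erythrocytes infected with luciferase-expressing P. falciparum were dispensed at 2% hematocrit and 0.05% parasitemia (final), then incubated with compounds 96 hours at 37 C in 5% CO2. Luminescence after detection reagent addition reported growth.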
Cycloheximide cs – counter-screen for Shiga toxin inhibitors: cycloheximide protein synthesis inhibition; cell reporter, cycloheximide protein synthesis inhibition counterscreen; hit rate 12% among 300,000; max response, %; in the data active = max response mostly above about 13%, no sharp cut-off; inactive = mostly below about 14%; also: read at 38.3 µM for the half of the compounds with a filed dose; 0% is about no effect
Pf growth 48h – inhibits P. falciparum growth in the first generation, 48 h; P. falciparum luciferase growth in erythrocytes, 48 h; Potency, µM (highest dose often 28.7 µM), without a hit: at the highest dose activity change, negative = inhibition, hits mostly inhibitors; hit rate 5.9% among 310,000; AID 504832; also: potency is read from the fitted curve at half-maximal effect; % is scaled to controls: 0 for no effect and ±100 for the full control effect
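Compounds are pin-transferred into medium, infected erythrocytes (2% hematocrit, 0.1% parasitemia final) are added, and plates sit one parasite generation at 37 C in 5% CO2. Detection reagent is then added and luminescence measured.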
Shiga inhibitor – blocks Shiga toxin action in Vero cells; Vero cells, Shiga toxin protein synthesis inhibition reporter; inhibition, % at 38.7 µM; hit rate 9.2% among 290,000; in the data active = inhibition mostly above about 28%, no sharp cut-off; inactive = mostly below about 43%; also: 0% is about no effect
* hit, by the source's call; ? = inconclusive; nt = not tested or not shown; [ ] = remark or other dose. Unless noted, calls follow the shape of the dose curve; as a rule, active = well fitted inhibition curve with a large enough effect; inconclusive = small, poorly fitted or top-dose-only effect, or another doubt; inactive = no such curve, though single readings can be large or run the other way.

SMILES	Pf growth 96h	Cycloheximide cs	Pf growth 48h	Shiga inhibitor
CCc1ccccc1NC(=O)CNC(=O)c1cc(C2CC2)nc2c1cnn2C(C)C	-3%	nt	?	nt
Cc1cccc(C)c1NC(=O)/C(C#N)=C/c1ccc(-c2ccc(C(=O)O)cc2)o1	22%	21*	74%	70*
O=C(c1cc2cc(Br)ccc2[nH]1)N1CCC2(CC1)OCCO2	?	28*	?	46
CSC1=N/C(=C/c2cccnc2)C(=O)N1Cc1ccc(Cl)cc1	?	44*	6.6µM*	-12
CCOc1cccc(-c2csc(C3COc4ccccc4O3)n2)c1 (stereo not given)	290%	28*	111%	31
CC12CC3(C)CC(C)(C1)CC(C(=O)NCc1cccnc1)(C2)C3	12µM*	-1	-17%	-22
O=C(c1ccc(-c2ccccc2)cc1)N1CCN(c2ccccc2)CC1	17%	13*	62%	28
Cn1c(SCC(=O)Nc2ccc(C(N)=O)cc2)nnc1-c1cccs1	?	-4	-3%	-8
O=C(NC1CCCCC1)C1CCN(C(=O)c2ccc(-c3ccccc3)cc2)CC1	6%	-4	-15%	14
O=C(Nc1nnc(C2CCCCC2)s1)c1cccs1	195%	28*	275%	22
COc1cc2nc(NC(=O)c3ccc(F)cc3Cl)sc(=O)c2cc1OC	11%	-2	-5%	2
COc1ccc(NC(=O)CSc2nnnn2C2CC3C=CC2C3)cc1 (stereo not given)	?	20*	?	31
O=C(Cc1cccc2ccccc12)Nc1nc2ccccc2[nH]1	nt	-2	?	-39
O=C(Nc1ccc(N2CCOCC2)cc1)Nc1cnsn1	2%	44*	97%	34*
Cc1cc(C)cc(NC(=O)c2ccc(CN3CCc4ccccc4C3)cc2)c1	?	-2	-23%	-19
C/C(=N\NS(=O)(=O)c1c(C)cc(C)cc1C)c1ccncc1	-10%	-1	10%	-17
COc1ccccc1N1CCN(C(=O)CSc2ncccc2-c2nc3ccccc3[nH]2)CC1	-13%	21*	nt	14
COc1ccc(CNc2nc3ccccc3n2CCN2CCCCC2)cc1	?	-3	-30%[5.75 µM]	-1
CCOc1ccc(C(=O)NC(C(=O)NCC(c2cccs2)N(C)C)C(C)C)cc1 (stereo not given)	?	nt	-24%	nt
O=C(CSc1ncnc2nc[nH]c12)c1ccc(Cl)cc1	36%	11*	3%	25*
COc1ccccc1NC(=O)C(C)NS(=O)(=O)c1ccc(F)cc1 (stereo not given)	nt	-3	-24%	-3
Nc1[nH]c(N=NC(=O)c2ccc(Cl)cc2)c2ccccc12	?	32*	54%	95*
Nc1nonc1-n1nnc(C(=O)N/N=C/c2ccoc2)c1CSc1ccc(Cl)cc1	20%	1	17%	10
CCC1Oc2ccccc2C(=O)N(CC(=O)c2ccc3c(c2)OCCO3)C1=O (stereo not given)	26%	34*	42%	46
COc1ccccc1N1CCN(C(=O)c2ccc3[nH]c4c(c3c2)CC(C)CC4)CC1 (stereo not given)	-83%	-1	?	14
SMILES	Pf growth 96h	Cycloheximide cs	Pf growth 48h	Shiga inhibitor
COc1ccccc1N1CCN(C2CCN(S(=O)(=O)c3ccc4ccccc4c3)CC2)CC1	?	-2	13µM*	44
Cc1ccc(CNS(=O)(=O)c2c(C)[nH]c(=O)[nH]c2=O)cc1	-12%	-4	-1%	17
O=C(COc1ccc(Cl)cc1)NCCNC(=O)c1ccccn1	5%	-4	24%	-13
Cc1nc2ccccc2cc1C(=O)Nc1ccccc1Cl	60%	9	93%	26
O=C(O)CC1NC(=O)N(C2CCCCC2)C1=O (stereo not given)	12µM*	-4	-2%	1
CCOc1ccc(NC(=O)Nc2nc3ccc(S(C)(=O)=O)cc3s2)cc1	?	-2	-59%	-11
O=C(NCc1nc2ccccc2[nH]1)c1cccc(S(=O)(=O)N2CCOCC2)c1	-28%	-1	nt	-10
c1ccc2c(c1)NC1(CCCCC1)n1c-2nc2ccccc21	2%	26*	nt	71
CCOc1cccc2cc(-c3nnc(NCc4ccco4)s3)c(=O)oc12	?	23	25%	40*
CC(=O)Nc1ccc(NC(=O)CCN2C(=O)c3ccccc3C2=O)cc1	?	2	45%	nt
Cc1cc(C(F)(F)F)nc(CCNC(=O)C2CCC(=O)N(Cc3cccc(F)c3)C2)n1 (stereo not given)	25%	-2	-15%	-2
CSc1nc2c(c(=O)n1-c1ccc(C)cc1)SCC2	-4%	8.6*	9.3µM*	49
Cn1c(-c2sccc2OCc2ccccc2)n[nH]c1=S	?	15	10µM*	17
O=C(CCCCCCCCC(=O)N/N=C/c1ccco1)N/N=C/c1ccco1	?	-4	-13%	2
CC(NC(=O)c1cccc(N(C)C)c1)c1ccc(-n2ccnc2)cc1 (stereo not given)	2%	2	?	-4
Cc1ccc(OCCOCCn2cnc3ccccc3c2=O)c([N+](=O)[O-])c1	?	1	8%	-4
O=C(NC1CCN(Cc2ccccc2)C1)c1cc(COc2ccc(F)cc2F)on1 (stereo not given)	?	4	?	17
O=C(NCC1CCCO1)c1ccc(NC(=O)c2ccc([N+](=O)[O-])cc2)cc1 (stereo not given)	?	-2	?	4
O=S(=O)(Nc1cccc(Br)c1)c1cccc2nsnc12	?	-1	19%	-3
Cc1ccc(C(=O)C(C)OC(=O)CN2C(=O)NC3(CCCC3)C2=O)cc1C (stereo not given)	11%	nt	-20%	nt
COc1ccccc1C(=O)NNC(=O)c1cccc(Cl)c1	-36%	28*	96%	46
Fc1ccc(-c2nnc(-c3ccc(Cl)cc3)o2)cc1	57%	18*	nt	46*
Cc1cccc(OCCCC(=O)NNC(=O)c2ccncc2)c1	1%	nt	28%	nt
Cc1nn(-c2ccc(F)cc2)c(Cl)c1/C=C1\C(=O)Nc2ccccc21	?	4	-32%	-9
Nc1c(C(=O)c2ccco2)oc2ccccc12	-6%	21*	3%	24*
SMILES	Pf growth 96h	Cycloheximide cs	Pf growth 48h	Shiga inhibitor
CCOc1ccc(S(=O)(=O)N2CCCC(C(=O)NC3CC3)C2)cc1Cl (stereo not given)	0%	nt	?	nt
CC(C)n1c(/C=C/c2ccccc2)nc2ccccc21	-11%	30*	43%	79*
COCCC(=O)N1CCC(Oc2ccc(C(=O)N3CCC(N(C)C)C3)cc2)CC1 (stereo not given)	?	-4	18%	-2
Cc1cc(C(=O)N=Nc2c(O)n(C)c3ccccc23)c(C)o1	161%	27*	126%	-5
COc1ccc(C(=O)NC(=S)NNC(=O)c2ccc(NC(C)=O)cc2)cc1Br	-3%	10	-15%	-7
Cc1cc(C#Cc2c(-c3ccccc3)n(C)c3ccccc23)ccc1F	5.9µM*	-1	?	5
Cc1cc(C)n(C(=O)CNC(=O)c2ccc3c(c2)OCCO3)n1	1.9µM*	18	24%	18
COCCNC(=O)c1ccccc1-c1nc(-c2ccccc2OC)no1	?	15*	31%	35
CCn1c(SCC(=O)c2ccc3c(c2)OCCO3)nnc1C(C)C	?	19*	-19%	35

From PubChem BioAssay
